# Target: GPR176
# Experiment: pooled miR-30 sensor sort-seq; sequence = guide strand
# Details: shRNA
# Further: reference of the scale not given here.
row,Sequence,sensor-assay potency score (higher = more potent)
1,ATAGATGTCAGCCACATTGGTT,-1.26
2,TTGCTGTTTCGGGTCTCTGAGA,-1.55
3,TATGATGACCTTCTTCTTCTGG,0.194
4,AAAAATTTGACGACCTTGCAGA,-0.383
5,TTGTCTGGATCAGCTCTTCTGG,-0.703

# Target: GPR20
# Experiment: as above
# Details: shRNA
row,Sequence,sensor-assay potency score (higher = more potent)
1,TTGATGGTGTAGATGACTGAGG,-1.03
2,TACCAGTAGATCGGTCACCACC,-1.53
3,AAACACGCTGATGACCAGCAGG,-1.04
4,TGCATGTTGAGGAAGTAACCGA,-0.614
5,TGGTGTAGATGACTGAGGGTGT,-0.513
6,TAGACCACGAGGCTCGTGTGGT,-1.11
7,ATGGTGTAGATGACTGAGGGTG,-1.26
8,TAGACGATGGGGTCCATGCAGC,-0.856
9,TAGTACACAGCGAAGCGCGTGG,0.127
10,TTGGAGCTCCTGTGCATGCTGA,-0.983
11,TAGCGGTCCACGCAGATGCAGG,-1.47
12,TAGATCGGTCACCACCAGGTTG,-0.8

# Target: GPR35
# Experiment: as above
# Details: shRNA
row,Sequence,sensor-assay potency score (higher = more potent)
1,TTTTGTGGGCCTTAGCACTGGG,-0.0303
2,TGTAGTAGTAGCAGATGGCGTC,0.146
3,TTGGCATCTGAGAGCTTGCTGG,-1.04
4,TTGCTGGTTATGTACAGGGCGC,-1.43
5,TAGGCGTAGAAGCCCAGCTTGA,-1.67
6,TTTGTGGGCCTTAGCACTGGGA,-1.13
7,ATGTAGTAGTAGCAGATGGCGT,-1.53
8,TGGAGTTGAAATTGTGCCGGGT,0.0323
9,TAGCAGATGGCGTCCAGGCAGC,-1.38
10,TTGGCCATGTAGTAGTAGCAGA,-0.948
11,ATGGAGTTGAAATTGTGCCGGG,-0.394
12,TAGAAGCCCAGCTTGATCGCTG,0.371

# Target: GPR3
# Experiment: as above
# Details: shRNA
row,Sequence,sensor-assay potency score (higher = more potent)
1,TAGACAGTGAAGGGCAACCAGC,-1.54
2,TTGTCTCTGAATAGTAGGTGAG,-1.17
3,TTGGAAGAGGAACAGCAGCAGC,-1.16
4,TATATGTGCATATATAATCTTT,-0.621
5,TAGAGCTGCAGCATGATGCCAA,-0.00504
6,TGACTAATCTCTCTGACTCTTT,-0.512
7,TTGTACAGAGAAAGGTAGCGGT,0.0257
8,TCTGAGTAGAACACTGACCACC,-0.825
9,TAGCTCAGAAATTCAAACGTAA,0.128
10,TAAATAGACACTGTCTTTGTAT,0.00652
11,TAGAACTCCAGAACCAGCTGGG,0.254
